# From PubChem
# Compounds with a hit are over-represented: about 10% of the library has one in this group of screens.
# JMJD2A Tudor: blocks the human JMJD2A Tudor domain | AID 504339 | AlphaScreen JMJD2A-Tudor / H3K4me3 peptide binding | Potency, µM (doses to about 114 µM), without a hit: at the top dose activity change, negative = inhibition, hits mostly inhibitors | 390,000 compounds, 4.4% hits; also: potency is read from the fitted curve at half-maximal effect; % is scaled to controls: 0 for no effect and ±100 for the full control effect; nearly all actives have a fitted effect of over 50% in size
# G9a inh: G9a (human) methyltransferase inhibition | Potency, µM (titrated, usually from 102 µM), for the others: at the top dose activity, negative = inhibition, hits mostly inhibitors | Q96KQ7 | 350,000 compounds, 8.8% hits | G9a H3K9 monomethylation, AlphaScreen, 2 h; also: potency is read from the fitted curve at half-maximal effect; % is scaled to controls: 0 for no effect and ±100 for the full control effect; nearly all actives have a fitted effect of over 75% in size
#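 AlphaScreen detection with an anti-monomethyl H3K9 antibody quantified product after a 2 h room-temperature reaction containing 500 nM biotinylated H3K9 peptide, 20 µM SAM and 20 nM enzyme, which had been preincubated 15 min with compound.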
# Six1-Eya2 blk: Six1/Eya2 interaction inhibition | Q15475+O00167 | AlphaScreen GST-Six1/His-Eya2 binding, biochemical; hits give low values | activity change, % (concentration not given with the values) | 360,000 compounds, 0.56% hits; in the data active = activity change below about -65%; inconclusive = mostly about -30% to -63%; also: % is scaled to controls: 0 for no effect and ±100 for the full control effect
#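 AlphaScreen with GST-Six1 and His-Eya2 (5X mix: 250 nM and 500 nM), glutathione donor and nickel acceptor beads; buffer 50 mM Tris pH 8.0, 300 mM NaCl, 1 mM TCEP; 1 h at 37 C in the dark.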
# CtBP-E1A inh: inhibitors of CtBP/E1A interaction. 340,000 compounds, 0.49% hits. AlphaScreen GST-E1A/His-CtBP binding, 1536-well; hits give low values. activity change, % (concentration not given with the values); in the data active = activity change below about -65%; inconclusive = mostly about -30% to -63%; also: % is scaled to controls: 0 for no effect and ±100 for the full control effect
#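 Steps: dispense buffer (Tris pH 8.0, NaCl 300 mM, TCEP 1 mM, BSA, Tween 20); add 5X protein mix (GST-E1A, His-CtBP, 125 nM each); pin 23 nL compound; 2 h at 37 °C, dark; add 5X beads (50 ug/mL); 1 h; read.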
# HP1b binding inh: blocks HP1-beta chromodomain binding to methylated histone tails | 390,000 compounds, 0.56% hits | AlphaScreen HP1-beta / biotin-H3K9me3 peptide binding | Potency, µM (top dose mostly 114 µM), inactives show at the highest dose activity change, negative = inhibition, actives largely listed as inhibitors; also: potency is read from the fitted curve at half-maximal effect; nearly all actives have a fitted effect of over 70% in size
#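 HP1-beta protein (50 nM final) preincubated 30 min at room temperature with biotinylated H3(1-18)K9me3 peptide (50 nM) in PBS pH 7.4, 0.01% Tween-20, then compound added for 30 min. AlphaScreen streptavidin donor/nickel chelate acceptor beads (10 ug/mL final), 30 min dark, luminescence read.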
# BAZ2B block: inhibitors of human BAZ2B bromodomain. Q9UIF8. AlphaScreen BAZ2B-H3K14Ac peptide displacement. Potency, µM (titrated, usually from 114 µM), for inactives: top-dose activity change, negative = inhibition, usual class: inhibitors. 360,000 compounds, 4.4% hits. AID 504333; also: potency is read from the fitted curve at half-maximal effect; % is scaled to controls: 0 for no effect and ±100 for the full control effect; nearly all actives have a fitted effect of over 60% in size
#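 AlphaScreen luminescence quantifies BAZ2B engagement of H3K14Ac peptide; the protein and biotinylated peptide are both at 50 nM final, buffer PBS pH 7.4 with 0.01% Tween-20, all steps at room temperature.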
# Numbers without * were called inactive; u = inconclusive; x = no result given; ! = not active in a repeat; [ ] = remark or other dose. Unless noted, calls follow the shape of the dose curve; as a rule, active = well fitted inhibition curve with a large enough effect; inconclusive = small, poorly fitted or top-dose-only effect; inactive = no such curve, though single readings can be large or run the other way.
SMILES,JMJD2A Tudor,G9a inh,Six1-Eya2 blk,CtBP-E1A inh,HP1b binding inh,BAZ2B block
CCc1ccccc1NC(=O)N1CC(CC)Oc2ccc(Cl)cc21 (centres undefined),30%,32%[59 µM],x,x,113%,20%
O=C(Nc1ccc2oc(-c3ccncc3)nc2c1)c1ccc2c(c1)OCCO2,56µM*,20µM*,-8,2,-19%,56µM*
COCCCn1c(C23CC4CC(CC(C4)C2)C3)n[nH]c1=S,7.9µM*,x,13,x,6%,4%
CCOc1ccccc1NC(=O)c1c(NCc2sccc2C)sc2c1CCC(C)C2 (centres undefined),-29%,-29%[59 µM],x,x,-4%,-29%
C=CCOc1ccc(CN(C)CC(=O)Nc2ccc3c(c2)CCC3)cc1,14µM*,14µM*,-1,1,-20%,50µM*
Nn1nnc2ccccc21,-17%,41%[59 µM],5,-19,48%,3%
O=C(Cn1c(=O)c2cccn2c2ccc(F)cc21)NCc1cccc(Cl)c1,u,u,x,x,10%,u
CCCCCCC(=O)Cc1cc(OC)c(OC)cc1C=C(C(=O)OCC)C(=O)OCC,x,40µM*,x,x,x,3%
CC(=O)NC(Cc1c[nH]c2ccccc12)C(=O)NCc1ccco1 (centres undefined),-17%,9%,2,3,23%,2%
C[N+]1(CCCOC(=O)C2(c3ccccc3)CCCC2)CCOCC1,-13%,7.9µM*,-1,-12,19%,-8%
CN(C(=S)NC(=O)c1ccc(Cl)cc1)C1CCCCC1,-33%,8.9µM*,-7,-6,-22%,45µM*
COc1ccc(O[C@H]2C=C[C@@H](c3ccccc3)O[C@@H]2COC(=O)CC/C(C)=N/O[C@@H](C)c2cn([C@H](CO)Cc3ccccc3)nn2)cc1,x,79µM*,x,x,x,u
COC(=O)c1nc(NC(=O)c2cc(OC)c(OC)c(OC)c2)n[nH]1,-6%,11µM*,2,-4,49%,u
Cc1cc(NC(=O)CCOc2ccc(F)cc2)no1,-1%,56µM*,-1,10,36%,-9%
COc1ccc(NC(=O)CN2CCN(CC(=O)Nc3ccc(OC)cc3)CC2)cc1,6%,u,-1,3,45%,-2%
O=C(Cc1ccc(Cl)c(Cl)c1)Nc1ccccc1N1CCOCC1,12%,79µM*,-2,9,54%,x
CN(C)CCCN(C(=O)c1ccc(S(=O)(=O)N2CCc3ccccc32)cc1)c1nc2ccc(Cl)cc2s1,u,u,-17,-1,u,u
OCC1O[C@@H](O[C@@H]2C(CO)OC(O)C(O)C2O)C(O)C(O)C1O (some centres undefined),x,-39%[12.7 µM],x,x,x,x
O=C(COC(=O)c1ccc(Cl)nc1)Nc1ccc(N2CCOCC2)cc1,-13%,56µM*,5,-12,-12%,22%
CCOC(=O)[C@]12CCC=C1N(CCC1=CCCCC1)C(=O)[C@H](CC(=O)N1CCSCC1)C2,x,x,-2,5,x,x
O=C(Nc1nnc(-c2ccco2)o1)c1ccc(Cl)cc1,-3%,8%,-1,-17,23%,u
COc1ccccc1CN(C)C(=O)c1ccc(S(=O)(=O)Nc2c(C)n(C)n(-c3ccccc3)c2=O)cc1,-14%,x,3,-2,24%,x
N#Cc1ccsc1NC(=O)CN1CCN(c2ccc(O)cc2)CC1,u,18µM*,-17,0,u,-35%
Cc1ccc(S(=O)(=O)Nc2nc(-c3ccc(F)cc3)cs2)cc1,-34%,50µM*,-4,-5,-15%,u
CC(C)NC[C@H](O)COc1cccc2ccccc12,-14%,2%[59 µM],-3,-8,32%,x
O=C(Nc1cc2c(cc1C(=O)c1ccccc1Br)OCCO2)c1cccc(Cl)c1,-24%,-1%[59 µM],x,x,-1%,-14%
CCn1c(Sc2ccc([N+](=O)[O-])cn2)nnc1-c1ccco1,25µM*,1%[0.501 µM],23,24,36%,2%
CCCCc1nn2c(=O)cc(COC(=O)c3ccc4c(c3)OCO4)nc2s1,-22%,4%[59 µM],x,x,-27%,-1%
